Unmarked numbers belong to inactive results. Results filed as inconclusive are left out. Where a call stands in place of a potency, no number is given. Active and inactive are the calls of the source. Unless noted, the call rests on the fitted dose curve; in most records, active means well fitted activation curve with a large enough effect in the main read-out, with a control signal flat (not every such curve was filed as active); inconclusive means small, poorly fitted or top-dose-only effect, or effect the other way, or a change in a side signal; inactive means flat fitted curve, though single readings scatter.

Cytochrome P450 3A4 (Homo sapiens), sequence (P08684 whole entry, looked up): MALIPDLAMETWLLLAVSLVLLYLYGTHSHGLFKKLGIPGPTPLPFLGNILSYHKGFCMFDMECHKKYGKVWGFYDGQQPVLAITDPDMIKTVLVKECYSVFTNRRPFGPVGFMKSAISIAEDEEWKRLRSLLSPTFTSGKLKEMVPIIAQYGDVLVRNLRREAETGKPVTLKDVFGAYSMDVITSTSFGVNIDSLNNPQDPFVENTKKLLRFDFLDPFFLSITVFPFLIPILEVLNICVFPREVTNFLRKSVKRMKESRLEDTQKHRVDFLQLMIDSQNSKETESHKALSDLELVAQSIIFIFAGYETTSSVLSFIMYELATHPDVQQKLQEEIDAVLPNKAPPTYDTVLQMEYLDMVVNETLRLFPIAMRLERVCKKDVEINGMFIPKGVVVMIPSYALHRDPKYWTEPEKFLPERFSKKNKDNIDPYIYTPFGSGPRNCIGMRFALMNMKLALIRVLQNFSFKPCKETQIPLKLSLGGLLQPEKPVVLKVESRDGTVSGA

One assay deals with 3',5'-cyclic-AMP phosphodiesterase 4B (Homo sapiens) (UniProt Q07343). In words: qHTS Assay for Inhibitors of PDE-IV (AID 607). The note with it: HEK293 ACTOne CNG channel cells, membrane potential fluorescence; series mostly up to 22.9 µM. The method, boiled down: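 HEK293 ACTOne cells with CNG channel (1000/well), endogenous PDE4; membrane potential dye, compounds up to 22.9 uM final. Fluorescence Ex 535/Em 590; RO 20-1724 (100 uM final) as reference.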
3',5'-cyclic-AMP phosphodiesterase 4B (Homo sapiens), sequence (Q07343 whole entry, looked up): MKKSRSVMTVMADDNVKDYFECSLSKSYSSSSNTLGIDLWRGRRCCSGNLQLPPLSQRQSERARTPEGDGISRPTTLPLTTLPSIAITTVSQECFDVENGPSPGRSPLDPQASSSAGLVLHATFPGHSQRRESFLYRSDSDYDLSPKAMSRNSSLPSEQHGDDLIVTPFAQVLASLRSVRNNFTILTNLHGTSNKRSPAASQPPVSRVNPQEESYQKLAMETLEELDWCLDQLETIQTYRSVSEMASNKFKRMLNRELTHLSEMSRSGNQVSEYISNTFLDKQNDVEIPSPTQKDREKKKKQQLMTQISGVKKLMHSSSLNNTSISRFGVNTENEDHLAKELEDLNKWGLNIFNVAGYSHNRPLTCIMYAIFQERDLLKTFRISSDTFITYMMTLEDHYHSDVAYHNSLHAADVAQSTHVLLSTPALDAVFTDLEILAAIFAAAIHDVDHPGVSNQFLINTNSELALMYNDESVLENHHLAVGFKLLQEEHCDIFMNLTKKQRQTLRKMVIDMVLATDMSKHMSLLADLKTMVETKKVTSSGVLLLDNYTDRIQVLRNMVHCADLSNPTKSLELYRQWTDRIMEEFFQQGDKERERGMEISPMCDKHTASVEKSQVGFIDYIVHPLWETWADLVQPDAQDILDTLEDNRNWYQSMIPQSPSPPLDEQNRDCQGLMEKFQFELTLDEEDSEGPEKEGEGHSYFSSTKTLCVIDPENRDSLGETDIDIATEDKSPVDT
With `Cc1ccc(O)cc1` (tested in a mixture with another compound), the call was inactive.

In the case of `CCCOC(=O)[C@@H]1[C@@H](C(=O)O)[C@H]2CC[C@@H]1O2`, the outcome was inactive. `O=C(O)C(Oc1nc(=S)[nH]c(=S)[nH]1)(c1ccc(Cl)cc1)c1ccc(Cl)cc1`: the compound was classed as inactive.

For `O=C(Nc1ccc([As](=O)(O)O)cc1)Nc1cccc(Cl)c1Cl`, the compound was classed as inactive. `C[C@@]12CC[C@H]3[C@@H](CC=C4C[C@H](OS(=O)(=O)O)CC[C@]43C)[C@H]1CCC2=O`: the result was inactive.

Take `CCOC(=O)[C@@H]1[C@@H]2c3ccccc3-c3ccccc3[C@H]2C[C@H]1O`: the call was inactive. With `CN(C)CCC(C#N)(c1ccccc1)c1ccccc1`, the result was inactive. With `COC(=O)c1c(C)ccc2c(O)c3c(cc12)C(=O)c1c2c(cc(O)c1C3=O)[C@@]1(C)O[C@@](C)(O2)[C@@H](O)[C@H](N(C)C)[C@H]1O`, the call was inactive. In the case of `C[N+]1(C)C2CC[C@H]1CC(OC(=O)[C@@H](CO)c1ccccc1)C2` (stereo partly specified), the compound was called inactive. Same read-out and setting: the entry for `COc1ccc2c(c1O)-c1cccc3c1[C@H](C2)N(C)CC3` is “inactive”; for `COc1cc2c(cc1OC)[C@@]13CCN4C=C5CCO[C@H]6CC(=O)N2[C@@H]1[C@@H]6[C@H]5C[C@H]43` it is “inactive”.

Consider `O=C(N1CCOCC1)C1(c2ccccc2)CCNCC1`, for which the result was inactive. Consider `COc1cc([C@@H](O)CN)ccc1O`, for which the result was inactive. Same read-out and setting: the entry for `CC(=O)c1c(O)c(C)c(O)c(Cc2c(O)c3c(c(C(=O)/C=C\c4ccccc4)c2O)OC(C)(C)C=C3)c1O` is “inactive”; for `O=C(O)C(C(=O)O)P(=S)(S)c1ccccc1` (stereo unspecified) it is “inactive”. On the same count and under the same terms, the value for `O=C(O)[C@H]1[C@H](C(=O)O)[C@H]2CC[C@@H]1O2` was “inactive”. Same read-out and setting: the value for `c1cncc(CNCCN2CCNCC2)c1` was “inactive”. On to `CN[C@H]1[C@H](C)O[C@@H](O[C@@H]2C/C=C(/C)C/C(C)=C\C=C/CC[C@@H](C)CNC(=O)/C=C\C=C/[C@H]2C)C[C@@H]1O`, for which the outcome was inactive. On the same count and under the same terms, the value for `N=C(N)SCc1ccc(Cl)c2ccccc12` (tested in a mixture with another compound) was “inactive”; that for `COc1ccc2c(c1)[C@]13CCCC[C@@H]1[C@H](C2)NCC3` was “inactive”. Still for that read-out and setting: the entry for `C[C@@]12CC[C@H](O)C[C@@H]1CC[C@@H]1[C@@H]2CC[C@@]2(C)[C@@H](C3=CC(=O)OC3)[C@H](O)C[C@]12O` is “inactive”; for `O=C(C[C@H](c1ccccc1)c1c(O)c2ccccc2oc1=O)c1ccccc1` it is “inactive”. On the same count and under the same terms, the value for `COc1ccc(C[C@@H]2NC[C@H](O)[C@@H]2OC(C)=O)cc1` was “inactive”. For the compound `CO[C@@H]1CC=C2CCN3CCC4=C(CC(=O)OC4)[C@]23C1`, the result was inactive. In the case of `Cc1ccc(NC(=[OH+])c2cc3ccccc3cc2O)c(C)c1.Cc1ccc(NC(=[OH+])c2cc3ccccc3cc2O)c(C)c1.[Ni]`, the outcome was inactive. Take `C[C@]12CC[C@@H]3[C@H](CCC4=CC(=O)CC[C@]43C)[C@]1(O)CC[C@@]2(O)C(=O)CO`: the compound was classed as inactive.

For the compound `C[C@H](CC(C#N)(c1ccccc1)c1ccccc1)N1CCCCC1`, the compound was called inactive. Turning to `COc1cc2ccccc2c2cc([N+](=O)[O-])oc12`, the result was inactive. On the same count and under the same terms, the entry for `CC(C)N[C@@H](C)Cc1ccc(I)cc1` is “inactive”.

Consider `O=S(=O)(NCCO)c1cc[c]([Sb](=[O])([OH])[OH])cc1`, for which the compound was called inactive. For `NC(=O)CN1C[C@@H](O)CC1=O`, the compound was classed as inactive.

For the compound `CCSCC[C@H](N)C(=O)O`, the result was inactive.

On to `O=C(O)C(O)(c1ccc(-c2ccccc2)cc1)c1ccc(-c2ccccc2)cc1`, for which the result was inactive. As to `O=C(O)C[O][Sb][O]CC(=O)O`, the result was inactive. As to `Nc1c(C(=O)Nc2ccc([As](=O)(O)O)cc2)cnc2nnnn12`, the result was inactive. On to `C[Se]C[C@@H](N)C(=O)O`, for which the result was inactive. Same read-out and setting: the entry for `CN(C)[C@@H]1C(=O)C(C(N)=O)=C(O)[C@]2(O)C(=O)C3=C(O)c4c(O)cccc4[C@](C)(O)[C@H]3C[C@@H]12` is “inactive”; for `CN(C)CCCNc1c2c(nc3ccc(Cl)cc13)CCCC2` it is “inactive”.

For the next assay, the target named is Cytochrome P450 2C9 (Homo sapiens) (UniProt P11712). The assay can be described thus: qHTS Assay for Inhibitors and Substrates of Cytochrome P450 2C9 (AID 883; active means well fitted curve in the direction sought with a large enough effect; an effect the other way counts as inactive or inconclusive; further: nearly all actives have a fitted effect of over 60% in size; further: potency means the concentration at half of the fitted maximal effect). As to conditions: recombinant CYP2C9, luciferin-H luminescence, 60 min; series mostly up to 57.1 µM. The procedure, abridged: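 Human CYP2C9 (10nM) hydroxylated Luciferin-H (100uM, at its KM) to luciferin in 25mM KPO4. Compound was preincubated 10 min at 37C, then NADPH regeneration started a 60 min reaction at 37C. Luminescence was read after detection reagent, normalized to 57uM sulphaphenazole.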
Cytochrome P450 2C9 (Homo sapiens), sequence (P11712 whole entry, looked up): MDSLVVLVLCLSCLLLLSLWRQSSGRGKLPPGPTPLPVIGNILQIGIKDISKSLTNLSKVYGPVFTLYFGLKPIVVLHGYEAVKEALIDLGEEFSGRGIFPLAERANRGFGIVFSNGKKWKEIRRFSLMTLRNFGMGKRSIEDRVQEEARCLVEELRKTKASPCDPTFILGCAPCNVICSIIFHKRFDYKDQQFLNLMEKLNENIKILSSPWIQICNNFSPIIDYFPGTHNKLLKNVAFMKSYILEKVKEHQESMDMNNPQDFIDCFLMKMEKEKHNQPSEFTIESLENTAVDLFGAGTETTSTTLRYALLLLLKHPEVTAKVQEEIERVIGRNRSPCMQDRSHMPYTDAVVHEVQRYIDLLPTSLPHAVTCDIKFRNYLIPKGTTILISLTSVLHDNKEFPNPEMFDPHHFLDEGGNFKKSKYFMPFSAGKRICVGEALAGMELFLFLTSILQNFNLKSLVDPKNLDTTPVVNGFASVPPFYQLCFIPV
`CC(=O)c1c(O)c(C)c(O)c(Cc2c(O)c3c(c(C(=O)/C=C\c4ccccc4)c2O)OC(C)(C)C=C3)c1O`: the Potency was 0.631 µM (active). Turning to `CN[C@H]1[C@H](C)O[C@@H](O[C@@H]2C/C=C(/C)C/C(C)=C\C=C/CC[C@@H](C)CNC(=O)/C=C\C=C/[C@H]2C)C[C@@H]1O`, the activity change, negative = inhibition was -5.72% [at 11.4 µM]. `N=C(N)SCc1ccc(Cl)c2ccccc12` (tested in a mixture with another compound): the Potency was 3.98 µM (active). Regarding `O=C(C[C@H](c1ccccc1)c1c(O)c2ccccc2oc1=O)c1ccccc1`, the Potency is 0.631 µM (active). Regarding `Cc1ccc(NC(=[OH+])c2cc3ccccc3cc2O)c(C)c1.Cc1ccc(NC(=[OH+])c2cc3ccccc3cc2O)c(C)c1.[Ni]`, the Potency was 3.16 µM (active). As to `O=C(O)C(O)(c1ccc(-c2ccccc2)cc1)c1ccc(-c2ccccc2)cc1`, the Potency is 3.16 µM (active).

Another assay addresses Cytochrome P450 3A4 (Homo sapiens) (UniProt P08684). In words: qHTS Assay for Activators of Cytochrome P450 3A4 (AID 885; active means well fitted curve in the direction sought with a large enough effect; an effect the other way counts as inactive or inconclusive; further: nearly all actives have a fitted effect of over 65% in size). The note with it: recombinant CYP3A4, Luciferin-PPXE luminescence, 60 min; series mostly up to 57.1 µM. The procedure, abridged:
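Human CYP3A4 (20 nM) with Luciferin-PPXE at 25 uM (its KM) in 200 mM KPO4; 10 min compound preincubation, then NADPH regeneration and 60 min reaction at RT. Luciferin read by luminescence; normalized to 57 uM ketoconazole full inhibition.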
(In general: In qHTS, concentration-response curves come from the screen itself.)
As for `COc1ccc2c(c1O)-c1cccc3c1[C@H](C2)N(C)CC3`, the Potency entry is “inactive”.

Turning to `CC(=O)c1c(O)c(C)c(O)c(Cc2c(O)c3c(c(C(=O)/C=C\c4ccccc4)c2O)OC(C)(C)C=C3)c1O`, the Potency entry is “inactive”. As for `COc1ccc2c(c1)[C@]13CCCC[C@@H]1[C@H](C2)NCC3`, the Potency result was “inactive”. Take `O=C(C[C@H](c1ccccc1)c1c(O)c2ccccc2oc1=O)c1ccccc1`: the activity change, positive = activation was -30.1% [at 11.4 µM]. Regarding `CO[C@@H]1CC=C2CCN3CCC4=C(CC(=O)OC4)[C@]23C1`, the Potency result was “inactive”. `C[C@H](CC(C#N)(c1ccccc1)c1ccccc1)N1CCCCC1`: the activity change, positive = activation was -53% [at 11.4 µM]. With `C[Se]C[C@@H](N)C(=O)O`, the Potency entry was “inactive”.

The values above are taken from PubChem BioAssay (NCATS).
